According to PubChem BioAssay (NCI):
The panel holds about 79,000 compounds, 15% with a hit somewhere; the sample as a whole holds those more often. Unmarked numbers belong to inactive results. Activity calls are given as the source filed them. No stated cut-off is given here; in the data, active means growth inhibition above about 70%; inactive means the rest. Where a SMILES comes first, the peptide text is derived from it. The star is where a group is joined. Cbz = O=C(OCc1ccccc1)*

Key:
[1] = NCI Yeast Anticancer Drug Screen. Data for the rad50 strain (AID 155);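 further: 0% = growth of vehicle-only cultures of the same strain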; settings: S. cerevisiae rad50 strain growth inhibition, stronger effect = higher value
In short: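 A DNA repair-deficient yeast mutant serves as the test organism; compound-induced growth inhibition is calculated against vehicle-treated cells.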

[2] = NCI Yeast Anticancer Drug Screen. Data for the mec2-1 strain (AID 157); settings: S. cerevisiae mec2-1 strain, stronger effect = higher value
In short: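 Mutant yeast (mec2-1) grown with compound; growth inhibition relative to vehicle control reported.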

[3] = NCI Yeast Anticancer Drug Screen. Data for the sgs1 mgt1 strain (AID 161);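 further: 0% = growth of cultures given vehicle only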; settings: S. cerevisiae sgs1 mgt1 strain, stronger effect = higher value
In short: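 Growth of a repair-deficient yeast mutant was monitored after compound treatment and expressed as inhibition relative to vehicle-treated cultures.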

[4] = NCI Yeast Anticancer Drug Screen. Data for the cln2 rad14 strain (AID 165);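 further: 0% = growth equal to vehicle treated cultures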; settings: S. cerevisiae cln2 rad14 strain, stronger effect = higher value
In short: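 Readout is yeast growth inhibition versus vehicle-treated controls, using a strain with cln2 and rad14 alterations exposed to compound.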

[5] = NCI Yeast Anticancer Drug Screen. Data for the bub3 strain (AID 167); settings: S. cerevisiae bub3 mutant strain, stronger effect = higher value
In short: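 Inhibition values come from growth of compound-treated mutant yeast normalised to vehicle-treated controls.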

[6] = NCI Yeast Anticancer Drug Screen. Data for the mlh1 rad18 strain (AID 175); settings: S. cerevisiae mlh1 rad18 strain growth inhibition, stronger effect = higher value
In short: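 Genetically defined yeast (DNA repair-deficient) exposed to compounds; growth inhibition determined relative to vehicle.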

[7] = at 5.0 µM (retest, dose inferred, filed as 0.5)
[8] = at 50.0 µM (retest, dose inferred, filed as 5.0)

O=C(NC(Cc1ccc(O)cc1)C(=O)NC(Cc1ccccc1)C(=O)O)OCc1ccccc1 (stereo not drawn) (Cbz-Tyr-Phe-OH; configuration not given here)
growth inhibition [1, 7]: -6%
growth inhibition [1, 8]: -1%
growth inhibition ([1]; at 50.0 µM): -17.3%
growth inhibition [2, 7]: 29%
growth inhibition [2, 8]: -1%
growth inhibition ([2]; at 50.0 µM): 5.85%
growth inhibition [3, 7]: -2%
growth inhibition [3, 8]: 0%
growth inhibition ([3]; at 50.0 µM): 34.1%
growth inhibition [4, 7]: 1%
growth inhibition [4, 8]: 1%
growth inhibition ([4]; at 50.0 µM): -36.5%
growth inhibition [5, 7]: -5%
growth inhibition [5, 8]: -3%
growth inhibition ([5]; at 50.0 µM): -4.3%
growth inhibition [6, 7]: -2%
growth inhibition [6, 8]: -1%
growth inhibition ([6]; at 50.0 µM): -0.6%

COc1ccc(-c2c(-c3ccccc3)c(C)nc3nc(SC)nc(SC)c23)cc1OC
growth inhibition [1, 7]: 24%
growth inhibition [1, 8]: 95% (active)
growth inhibition ([1]; at 50.0 µM): 95% (active)
growth inhibition [2, 7]: 0%
growth inhibition [2, 8]: 96% (active)
growth inhibition ([2]; at 50.0 µM): 95% (active)
growth inhibition [3, 7]: 12%
growth inhibition [3, 8]: 97% (active)
growth inhibition ([3]; at 50.0 µM): 94.2% (active)
growth inhibition [4, 7]: -2%
growth inhibition [4, 8]: 92% (active)
growth inhibition ([4]; at 50.0 µM): 94.7% (active)
growth inhibition [5, 7]: -20%
growth inhibition [5, 8]: 94% (active)
growth inhibition ([5]; at 50.0 µM): 94.6% (active)
growth inhibition [6, 7]: 2%
growth inhibition [6, 8]: 96% (active)
growth inhibition ([6]; at 50.0 µM): 94.6% (active)

O=C1C=CC(=O)C2C1Cc1ccccc1C2c1ccccc1 (configuration not stated)
growth inhibition [1, 7]: 15%
growth inhibition [1, 8]: 97% (active)
growth inhibition ([1]; at 50.0 µM): 98.8% (active)
growth inhibition [2, 7]: 26%
growth inhibition [2, 8]: 98% (active)
growth inhibition ([2]; at 50.0 µM): 99.3% (active)
growth inhibition [3, 7]: 58%
growth inhibition [3, 8]: 98% (active)
growth inhibition ([3]; at 50.0 µM): 99% (active)
growth inhibition [4, 7]: 9%
growth inhibition [4, 8]: 92% (active)
growth inhibition ([4]; at 50.0 µM): 98.8% (active)
growth inhibition [5, 7]: 14%
growth inhibition [5, 8]: 98% (active)
growth inhibition ([5]; at 50.0 µM): 98.8% (active)
growth inhibition [6, 7]: 23%
growth inhibition [6, 8]: 98% (active)
growth inhibition ([6]; at 50.0 µM): 98.5% (active)

CN(C)CC1CCc2ccc3ccccc3c2C1=O (configuration not stated)
growth inhibition [1, 7]: 9%
growth inhibition [1, 8]: 34%
growth inhibition ([1]; at 50.0 µM): 25.9%
growth inhibition [2, 7]: -13%
growth inhibition [2, 8]: 27%
growth inhibition ([2]; at 50.0 µM): 31.6%
growth inhibition [3, 7]: 16%
growth inhibition [3, 8]: 48%
growth inhibition ([3]; at 50.0 µM): 56.4%
growth inhibition [4, 7]: 6%
growth inhibition [4, 8]: 29%
growth inhibition ([4]; at 50.0 µM): 7.95%
growth inhibition [5, 7]: 10%
growth inhibition [5, 8]: 63%
growth inhibition ([5]; at 50.0 µM): 48.8%
growth inhibition [6, 7]: 29%
growth inhibition [6, 8]: 65%
growth inhibition ([6]; at 50.0 µM): 15.4%

CCCCc1c2c(nc3c1CC/C(=C\c1ccc([N+](=O)[O-])cc1)C3=O)CCCC2
growth inhibition [1, 7]: 92% (active)
growth inhibition [1, 8]: 92% (active)
growth inhibition ([1]; at 50.0 µM): 88.5% (active)
growth inhibition [2, 7]: 97% (active)
growth inhibition [2, 8]: 94% (active)
growth inhibition ([2]; at 50.0 µM): 92.6% (active)
growth inhibition [3, 7]: 38%
growth inhibition [3, 8]: 92% (active)
growth inhibition ([3]; at 50.0 µM): 89.8% (active)
growth inhibition [4, 7]: 97% (active)
growth inhibition [4, 8]: 93% (active)
growth inhibition ([4]; at 50.0 µM): 88.1% (active)
growth inhibition [5, 7]: 98% (active)
growth inhibition [5, 8]: 91% (active)
growth inhibition ([5]; at 50.0 µM): 88.5% (active)
growth inhibition [6, 7]: 96% (active)
growth inhibition [6, 8]: 88% (active)
growth inhibition ([6]; at 50.0 µM): 89.6% (active)

Nc1ccc2c(c1)NCCN2
growth inhibition [1, 7]: 42%
growth inhibition [1, 8]: 76% (active)
growth inhibition ([1]; at 50.0 µM): 84% (active)
growth inhibition [2, 7]: 5%
growth inhibition [2, 8]: 17%
growth inhibition ([2]; at 50.0 µM): 32.1%
growth inhibition [3, 7]: 4%
growth inhibition [3, 8]: 20%
growth inhibition ([3]; at 50.0 µM): 23.5%
growth inhibition [4, 7]: 3%
growth inhibition [4, 8]: 6%
growth inhibition ([4]; at 50.0 µM): 21.4%
growth inhibition [5, 7]: 1%
growth inhibition [5, 8]: 18%
growth inhibition ([5]; at 50.0 µM): 18.2%
growth inhibition [6, 7]: 7%
growth inhibition [6, 8]: 31%
growth inhibition ([6]; at 50.0 µM): 53.4%

O=C1CCCCCCC2=C1C(Sc1ccccc1)CC2 (configuration not stated)
growth inhibition [1, 7]: -27%
growth inhibition [1, 8]: 34%
growth inhibition ([1]; at 50.0 µM): 78.8% (active)
growth inhibition [2, 7]: -6%
growth inhibition [2, 8]: 25%
growth inhibition ([2]; at 50.0 µM): 52.4%
growth inhibition [3, 7]: -16%
growth inhibition [3, 8]: 35%
growth inhibition ([3]; at 50.0 µM): 75.2% (active)
growth inhibition [4, 7]: 13%
growth inhibition [4, 8]: 28%
growth inhibition ([4]; at 50.0 µM): 45.6%
growth inhibition [5, 7]: 3%
growth inhibition [5, 8]: 69%
growth inhibition ([5]; at 50.0 µM): 60.1%
growth inhibition [6, 7]: -13%
growth inhibition [6, 8]: 80% (active)
growth inhibition ([6]; at 50.0 µM): 54.1%

Cc1ccc(C(C)(C)c2ccc(C(=O)O)cc2)cc1
growth inhibition [1, 7]: -4%
growth inhibition [1, 8]: -14%
growth inhibition ([1]; at 50.0 µM): 25.1%
growth inhibition [2, 7]: 3%
growth inhibition [2, 8]: 4%
growth inhibition ([2]; at 50.0 µM): 10.2%
growth inhibition [3, 7]: -3%
growth inhibition [3, 8]: 0%
growth inhibition ([3]; at 50.0 µM): 42.5%
growth inhibition [4, 7]: 1%
growth inhibition [4, 8]: -10%
growth inhibition ([4]; at 50.0 µM): -12.7%
growth inhibition [5, 7]: -6%
growth inhibition [5, 8]: -8%
growth inhibition ([5]; at 50.0 µM): -2.5%
growth inhibition [6, 7]: 1%
growth inhibition [6, 8]: -7%
growth inhibition ([6]; at 50.0 µM): 8.9%

Cc1nc(Nc2ccc(Cl)cc2)sc1C(=O)Nc1cccc2c(=O)[nH][nH]c(=O)c12
growth inhibition [1, 7]: 13%
growth inhibition [1, 8]: 13%
growth inhibition ([1]; at 50.0 µM): 83% (active)
growth inhibition [2, 7]: 6%
growth inhibition [2, 8]: 6%
growth inhibition ([2]; at 50.0 µM): 90.8% (active)
growth inhibition [3, 7]: 9%
growth inhibition [3, 8]: 9%
growth inhibition ([3]; at 50.0 µM): 91% (active)
growth inhibition [4, 7]: 3%
growth inhibition [4, 8]: 3%
growth inhibition ([4]; at 50.0 µM): 87.5% (active)
growth inhibition [5, 7]: 11%
growth inhibition [5, 8]: 11%
growth inhibition ([5]; at 50.0 µM): 91.1% (active)
growth inhibition [6, 7]: 14%
growth inhibition [6, 8]: 14%
growth inhibition ([6]; at 50.0 µM): 89.7% (active)
